# A selection: hits, their analogues and other compounds. The true share with any hit is near 2.1%.
# PLCb3 inh: human PLC-beta3 inhibitors, primary screen, biochemical, fluorescence; AID 720704, 2013; inhibition, % at 12.2 µM; 0.18% of 370,000 active; Purified PLC-beta3, fluorogenic substrate; 1-phosphatidylinositol 4,5-bisphosphate phosphodiesterase beta-3 (Homo sapiens), Q01970; in the data active means inhibition above about 11%;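 further: 0% = median of compound wells on plate and 100% = full blocker control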
# PLC-gamma1 inh: PLC-gamma1 enzyme inhibitors, primary screen, biochemical, fluorescence, purified enzyme; inhibition, % at 12.2 µM; 1-phosphatidylinositol 4,5-bisphosphate phosphodiesterase gamma-1 (Homo sapiens), P19174; 0.84% of 370,000 active; fluorogenic substrate; AID 720700, 2013; in the data active means inhibition above about 9.5%
# Rce1 inhib: yeast Rce1p protease inhibitors, primary screen, biochemical, fluorescence, cell-free homogeneous | calls only | CAAX prenyl protease 2 (Saccharomyces cerevisiae (strain ATCC 204508 / S288c)), Q03530 | yeast membranes, quenched prenylated peptide cleavage fluorescence | AID 2563, 2010 | 0.27% of 290,000 active;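 active means fall in fluorescence gain of 50% or more versus controls, with final raw signal at or below 3038400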;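 further: plate controls were neutral control wells for no effect and wells lacking membranes for full effect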
# Target sequence (Q03530 whole entry, looked up): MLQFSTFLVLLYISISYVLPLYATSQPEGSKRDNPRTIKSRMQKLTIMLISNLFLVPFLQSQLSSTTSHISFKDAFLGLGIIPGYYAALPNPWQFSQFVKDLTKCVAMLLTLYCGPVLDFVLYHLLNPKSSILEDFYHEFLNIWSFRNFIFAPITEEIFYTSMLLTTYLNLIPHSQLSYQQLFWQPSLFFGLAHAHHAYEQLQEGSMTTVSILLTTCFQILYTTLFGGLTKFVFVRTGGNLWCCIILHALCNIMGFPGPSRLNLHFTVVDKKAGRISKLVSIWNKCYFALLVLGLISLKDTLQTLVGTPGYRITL
# ADAM10 inh: human ADAM10 inhibitors, primary screen, biochemical, QFRET, HTS | Disintegrin and metalloproteinase domain-containing protein 10 (Homo sapiens), O14672 | recombinant ADAM10, EDANS/DABCYL FRET peptide cleavage, 3 h | inhibition, % at 7 µM | 0.62% of 370,000 active;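 active means inhibition above a per-campaign cutoff equal to the mean of compounds falling between control-based bounds plus 3 SD, cut at about 20% in these data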;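 further: 0% = DMSO wells while the 100% control is not disclosed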
# ADAM17 inh: ADAM17 inhibitors, primary screen, biochemical, QFRET. Disintegrin and metalloproteinase domain-containing protein 17 (Homo sapiens), P78536. recombinant ADAM17, EDANS/DABCYL FRET peptide cleavage. inhibition, % at 6.95 µM. 0.83% of 370,000 active;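 active means inhibition above the mean of compounds lying between control limits plus 3 SD, set per campaign, cut at about 8.5% in these data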;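 further: 0% = DMSO-only wells as the low control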
# ADAM10 counter: ADAM10 inhibitors, counter-screen for ADAM17 exosite inhibitor project, biochemical, FRET, human ADAM10; inhibition, % at 6.95 µM; shares compounds with ADAM17 inh; 47% of 2,900 active; recombinant ADAM10, EDANS/DABCYL FRET peptide cleavage, 3 h;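 active means mean inhibition over the triplicate runs exceeds the activity threshold set in the earlier primary screen, cut at about 20% in these data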;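 further: 0% = DMSO wells and 100% = marimastat wells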
# ADAM17 confirm: ADAM17 inhibitors, hit retest, confirmation, biochemical, QFRET peptide cleavage. recombinant ADAM17, EDANS/DABCYL QFRET peptide cleavage. 65% of 2,900 active. AID 743257, 2014. inhibition, % at 6.95 µM. shares compounds with ADAM17 inh;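 active means mean inhibition across replicates above the hit cutoff set in the primary screen, cut at about 8.5% in these data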;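 further: 0% = DMSO wells and 100% = marimastat wells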
# * hit, by the source's call; i = inactive; / = no result shown; + = active, no number.
SMILES,PLCb3 inh,PLC-gamma1 inh,Rce1 inhib,ADAM10 inh,ADAM17 inh,ADAM10 counter,ADAM17 confirm
CN(C)CCCN=Cc1c(O)n(Cc2ccc3c(c2)OCO3)c(=O)c2ccccc12,/,/,i,/,/,/,/
COc1cccc(Nc2nc(C(N)C3CCCCC3)cs2)n1 (stereo unspecified),-1,1,/,-6,0,/,/
O=C(Nc1ccc(S(=O)(=O)C(F)F)cc1)c1cccc(S(=O)(=O)N2CCOCC2)c1,8,9,i,13,12*,14,9.0*
COc1ccc(S(=O)(=O)N2CCCCC2)cc1NC(=O)c1cccc(S(=O)(=O)N2CC(C)OC(C)C2)c1 (stereo unspecified),-8,5,/,-17,2,/,/
Cc1[nH]n(-c2ccccc2)c(=O)c1/C=N/NC(=O)c1ccc(O)cc1O,/,/,i,/,/,/,/
O=c1cc(CO)occ1OCc1cccc(F)c1,7,9,i,0,0,/,/
C/C(=N\NC(=S)NCCc1ccccc1)c1ccc(Cl)cc1,1,-3,i,19,9.6*,9,7
CCCc1c(-c2cccc(Br)c2)ncn1CCc1ccccc1OC,5,1,/,-7,4,/,/
CCN(Cc1ccccc1)CC(O)COC(c1ccc(OC)cc1)c1ccc(OC)cc1 (stereo unspecified),-5,3,i,4,11*,3,8
CCN(CC)S(=O)(=O)c1cc(NC(=O)Cc2ccc(S(=O)(=O)N3CCOCC3)s2)ccc1Cl,-14,2,/,3,9.9*,15,12*
O=C(COC(=O)/C=C/c1ccc(OC(F)F)cc1)Nc1ccc(S(=O)(=O)N2CCCC2)cc1,1,-1,i,18,9.8*,18,13*
CC(=O)c1ccc(NC(=O)c2cn(C)c(=O)c3ccccc23)cc1,3,6,/,-3,2,/,/
CN(Cc1ccc(F)cc1)C(=O)CN1C(=O)C2(OCCCO2)c2ccccc21,2,0,/,-4,-2,/,/
CCCC(C)(C)NC(=O)CCCCC(=O)NC(C)(C)CCC,1,1,i,-4,-4,/,/
Cc1ccc(C)c(C(=O)OCC(=O)Nc2cccc(S(=O)(=O)N3CCCCC3)c2)c1,-5,3,/,8,12*,32*,19*
CN(C(=O)c1ccc(NC(=O)Cc2cccc(NC(=O)C3CCCN(C(=O)C4CCCC4)C3)c2)cc1)C1CCCC1 (stereo unspecified),10,6,/,5,9.4*,18,9
O=C(Nc1ccccc1C(=O)N1CCCC1)c1ccccc1,-1,0,i,-6,-4,/,/
O=C(c1cc(F)c(F)c(F)c1F)N1CCN(C(=O)C2CCCO2)CC1 (stereo unspecified),9,9,/,-4,8.7*,-8,0
CCOC(=O)[C@@H]1[C@H]2COc3ccc(Br)cc3[C@H]2N2C(=O)N(c3ccc(C)cc3)C(=O)[C@]12C,0,0,i,14,8.8*,33*,22*
CCN(CC)S(=O)(=O)c1cc(C(=O)Nc2cc(C)[nH]n2)ccc1Cl,/,/,i,/,/,/,/
COc1ccccc1C(=O)NCCC(=O)NCC1COc2ccccc2O1 (stereo unspecified),-3,-1,/,-3,2,/,/
COc1nnc(-c2ccc(C(=O)N3C[C@@H]4C[C@H](C3)c3cccc(=O)n3C4)cc2)c2ccccc12,3,9,i,4,9.6*,1,7

# Screening data as filed in PubChem BioAssay.
